Sampled rows, rich in hits. Any-hit rate of the full collection: about 1.1%.
LAP4-GFP MLPCN: yeast TOR pathway LAP4-GFP modulation. GFP response vs DMSO, % at 10 µM. 0.34% of 320,000 active. S. cerevisiae LAP4-GFP multiplex, flow cytometry GFP, 3 h; median GFP as percent of DMSO wells;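 active means GFP response vs DMSO above a set limit, about the screen mean plus 3 SD, cut at about 150% in these data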
CIT2-GFP yeast: modulators of TOR pathway CIT2-GFP in S. cerevisiae; S. cerevisiae CIT2-GFP strain, flow cytometry, 3 h; 100 means same as DMSO wells; GFP response vs DMSO, % at 10 µM; 0.065% of 320,000 active; AID 2029;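 active means GFP response relative to DMSO above a set limit, near the screen mean plus 3 SD, cut at about 150% in these data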;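 further: ratio of well median GFP fluorescence to mean of DMSO wells on the plate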
MEP2 TOR yeast: alters MEP2-GFP fluorescence in TOR pathway yeast screen; 0.51% of 330,000 active; GFP response vs DMSO, % at 10 µM; S. cerevisiae MEP2-GFP strain, flow cytometry GFP, 3 h; 100% = DMSO control level; AID 2016;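 active means GFP response versus DMSO above a set limit, roughly screen mean plus 3 SD, cut at about 180% in these data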;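 further: median GFP fluorescence of the barcode-gated MEP2-GFP cells per well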
RPL19A TOR yeast: yeast TOR pathway RPL19A-GFP modulation; S. cerevisiae RPL19A-GFP strain, flow cytometry, 3 h; stronger effect = lower value; percent response vs DMSO, % at 10 µM; 0.3% of 330,000 active;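 active means percent response vs DMSO below 50%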;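 further: median channel GFP fluorescence of the barcoded RPL19A-GFP strain; ratio of sample median GFP to plate DMSO average so 100% = DMSO; lower means less RPL19A-GFP as with rapamycin TOR inhibition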
AGP1-GFP MLPCN: modulators of TOR pathway AGP1-GFP in S. cerevisiae. S. cerevisiae AGP1-GFP multiplex flow cytometry, 3 h; GFP as percent of DMSO wells. GFP response vs DMSO, % at 10 µM. 0.02% of 320,000 active;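 active means GFP response relative to DMSO above a set limit, near screen average plus 3 SD, cut at about 150% in these data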;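 further: median GFP channel fluorescence of the gated AGP1 strain per well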
VLA-4 inh: inhibition in a human VLA-4 binding assay. P13612. VLA-4 expressing cells, ligand binding flow cytometry. inhibition, % (about 7 µM as worked out from the volumes in the protocol). 0.2% of 330,000 active; in the data active means inhibition above about 50%
Target sequence (P13612 whole entry, looked up): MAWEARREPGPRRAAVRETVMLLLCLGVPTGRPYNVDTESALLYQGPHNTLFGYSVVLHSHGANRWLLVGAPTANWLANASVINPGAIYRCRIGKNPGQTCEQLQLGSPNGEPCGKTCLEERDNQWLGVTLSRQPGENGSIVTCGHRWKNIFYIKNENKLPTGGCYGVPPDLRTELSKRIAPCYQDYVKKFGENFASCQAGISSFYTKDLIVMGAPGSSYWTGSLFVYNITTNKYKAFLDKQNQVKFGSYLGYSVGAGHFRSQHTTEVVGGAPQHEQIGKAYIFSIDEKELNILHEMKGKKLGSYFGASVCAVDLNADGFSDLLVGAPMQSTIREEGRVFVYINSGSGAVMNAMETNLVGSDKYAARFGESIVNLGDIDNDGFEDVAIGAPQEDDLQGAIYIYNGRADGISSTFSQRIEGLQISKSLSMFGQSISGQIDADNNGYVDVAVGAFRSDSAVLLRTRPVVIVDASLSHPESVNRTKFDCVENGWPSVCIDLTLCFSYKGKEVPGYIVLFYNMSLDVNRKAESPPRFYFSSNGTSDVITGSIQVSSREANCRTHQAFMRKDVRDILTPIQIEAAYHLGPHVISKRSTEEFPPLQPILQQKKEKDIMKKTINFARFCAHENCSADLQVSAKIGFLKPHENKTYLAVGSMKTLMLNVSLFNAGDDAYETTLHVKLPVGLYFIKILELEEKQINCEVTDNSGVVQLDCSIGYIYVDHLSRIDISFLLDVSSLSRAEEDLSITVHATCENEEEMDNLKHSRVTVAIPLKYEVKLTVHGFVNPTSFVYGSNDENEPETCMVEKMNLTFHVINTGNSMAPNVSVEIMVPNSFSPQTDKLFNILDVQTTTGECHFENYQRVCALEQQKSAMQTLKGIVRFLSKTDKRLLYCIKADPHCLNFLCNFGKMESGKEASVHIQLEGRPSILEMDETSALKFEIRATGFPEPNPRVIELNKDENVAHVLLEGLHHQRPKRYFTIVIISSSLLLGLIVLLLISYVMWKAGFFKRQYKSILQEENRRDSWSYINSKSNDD
LAP4 cherry2: second confirmation of modulators of TOR reporter LAP4-GFP in yeast; 20% of 590 active; GFP response vs DMSO, % at 10 µM; shares compounds with LAP4-GFP MLPCN; S. cerevisiae LAP4-GFP strain, flow cytometry GFP, 3 h;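 active means GFP signal as percent of the solvent control above about 150%, meaning raised reporter expression, limit read from the data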;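 further: ratio of well median GFP fluorescence to plate DMSO mean so 100% = DMSO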
MEP2 cherry2: yeast MEP2-GFP modulation, second cherry pick | GFP response vs DMSO, % at 10 µM | AID 2622 | 10% of 590 active | S. cerevisiae MEP2-GFP strain, flow cytometry GFP, 3 h | shares compounds with LAP4-GFP MLPCN;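 active means GFP signal above 150% of the solvent control wells, that is a rise of more than half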;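 further: median channel GFP fluorescence of all gated yeast cells per well; ratio of median GFP to plate DMSO average so 100% = DMSO level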
RPL19A GFP CP2: reconfirmed modulator of RPL19A-GFP TOR reporter in yeast; GFP response vs DMSO, % at 10 µM; S. cerevisiae RPL19A-GFP strain, flow cytometry GFP, 3 h; stronger effect = lower value; 100% means same as DMSO wells; 3% of 590 active; shares compounds with LAP4-GFP MLPCN; AID 2623;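 active means under 65% GFP response relative to DMSO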;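 further: median GFP channel fluorescence per well over the all cells gate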
CIT2 GFP CP2: second confirmation of modulators of TOR reporter CIT2-GFP in yeast | shares compounds with LAP4-GFP MLPCN | S. cerevisiae CIT2-GFP strain, flow cytometry GFP, 3 h; DMSO control wells read 100% | GFP response vs DMSO, % at 10 µM | 8% of 590 active;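 active means GFP response vs DMSO above about 150%, limit read from the data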;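 further: median green fluorescence per well over all gated yeast cells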
AGP1 GFP CP2: reconfirmed modulator of AGP1-GFP TOR reporter in yeast; 590 tested, under 10 active; AID 2643; S. cerevisiae AGP1-GFP strain, flow cytometry GFP, 3 h; shares compounds with LAP4-GFP MLPCN; percent response vs DMSO, % at 10 µM;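 active means over 150 percent of DMSO response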;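 further: median GFP channel fluorescence over all cells without mother daughter split; sample median GFP divided by mean DMSO control so 100% equals DMSO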
Yeast autofluor: compound is autofluorescent in yeast s288c cells; shares compounds with LAP4-GFP MLPCN; S. cerevisiae s288c, 520 nm autofluorescence, flow cytometry, 3 h; stronger effect = higher value; zero means same as solvent-only cells; fluorescence change (kMESF span) at 33 µM; 610 tested, under 10 active; AID 2757;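 active means fluorescence span over the dose series, or activity score, above about 33, limit read from the data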
s288c autofl DR: yeast s288c autofluorescence artifact in dose response; 110 tested, under 10 active; fluorescence change (span) at 33 µM; shares compounds with LAP4-GFP MLPCN; S. cerevisiae s288c parental, compound autofluorescence, flow cytometry, 3 h;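 active means fluorescence change span, or the activity score built from it, above 25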
TORC1 bypass gr: wildtype yeast growth loss with TORC1 bypass cells unaffected; shares compounds with LAP4-GFP MLPCN; S. cerevisiae BY4741 spot growth rating, 48-72 h; stronger effect = lower value; growth rating (0-3) at 30 µM; 120 tested, under 10 active;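 active means growth rating at most 1 for wild type yeast while the TORC1 bypass strain still grows fully, rated 3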
An asterisk follows results filed as active; i = inactive; . = no result given; [ ] = remark or other dose.

SMILES	LAP4-GFP MLPCN	CIT2-GFP yeast	MEP2 TOR yeast	RPL19A TOR yeast	AGP1-GFP MLPCN	VLA-4 inh	LAP4 cherry2	MEP2 cherry2	RPL19A GFP CP2	CIT2 GFP CP2	AGP1 GFP CP2	Yeast autofluor	others
CCCCCCSc1ccc(-c2nc3ccccn3c2NCCCC)cc1	161.5*	88.5	104.1	99.1	91.8	-25.4	125.0	108.2	97.3	100.7	94.5	.
CCOC(=O)C1CCCN(Cc2nc(Cc3cccc(F)c3)no2)C1 (stereo not drawn)	87.7	106.0	97.7	105.7	99.8	-4.1	.	.	.	.	.	.
Cn1c(=O)c(C(=O)NNC(=O)c2ccc(Br)cc2)c(O)c2ccccc21	127.0	90.4	127.7	63.6	72.3	0.8	161.5*	164.7*	79.4	81.4	85.6	2.5
CC(C)[C@]1(c2ccc(Cl)cc2)ON(c2ccccc2C(F)(F)F)C1=O	107.1	106.0	99.2	95.5	99.8	23.4	102.2	94.3	100.8	105.7	99.7	-0.1
C[n+]1cccc2c(Br)ccc([O-])c21	111.2	99.9	103.3	101.5	107.9	2.3	.	.	.	.	.	.
Cc1cc(C(=O)COC(=O)c2ccc[nH]c2=O)c(C)n1-c1ccccc1F	137.7	84.5	115.9	55.0	41.4	-1.9	155.3*	131.0	92.9	105.7	77.7	2.4	s288c autofl DR=1.17;TORC1 bypass gr=3
CNc1nc(N)c([N+](=O)[O-])c(Nc2cc(OC)ccc2OC)n1	.	.	.	.	.	.	.	.	.	.	.	.	s288c autofl DR=0.31;TORC1 bypass gr=3
CCN(Cc1ccccc1)C(=O)C(=O)c1cn(CC(=O)N2CCCC2)c2ccccc12	101.7	178.0*	104.7	101.6	111.6	-2.4	98.1	101.5	100.0	106.3	102.2	.
COc1cc(/C=C2/C(=O)c3cccc([N+](=O)[O-])c3C2=O)c(Br)cc1O	108.7	92.8	82.2	95.9	86.5	15.1	135.6	116.5	109.3	116.5	103.8	0.1
C[n+]1ccccc1/C=C1\Sc2ccccc2N1CCO	110.7	115.0	103.1	104.1	109.5	-43.9	.	.	.	.	.	.
O=C1N[C@@H](Cc2ccccc2)COC(=O)[C@H](Cc2ccc(F)cc2)C/C=C\C[C@H]1CC(=O)N(CCO)Cc1ccccc1	97.3	102.2	101.5	101.0	102.1	1.3	.	.	.	.	.	.
O=C(O)c1cccc(-n2cccc2/C=C/[N+](=O)[O-])c1	162.7*	91.6	93.8	93.5	102.8	1.2	110.2	99.6	104.2	116.8	102.9	.
CC(CCc1ccccc1)NC(=O)c1ccc2nc(N3CCOCC3)sc2c1 (stereo not drawn)	107.3	101.1	97.7	102.9	102.8	9.0	.	.	.	.	.	.
O=C(O)c1ccccc1SC1CC(=O)N(c2ccc3c(c2)OCO3)C1=O (stereo not drawn)	151.3*	84.9	89.4	100.4	100.5	3.6	.	.	.	.	.	0
Cc1cc(-c2cc(C(=O)Nc3ccccc3)on2)nc(NC2CCCC2)n1	116.0	88.8	98.6	107.0	90.6	24.4	109.6	103.2	105.9	100.7	97.5	.
O=C(CNC(=O)c1ccc(Br)o1)NNC(=O)c1ccccc1F	71.1	.	85.3	91.7	90.5	7.0	.	.	.	.	.	.
Cc1ccc(C2=NOC(=O)/C2=C\c2ccc(C)o2)cc1	202.9*	58.4	73.7	87.6	78.3	-21.7	.	.	.	.	.	4.29	s288c autofl DR=1.77;TORC1 bypass gr=3
COc1ccc(/C=C2\C(=O)ON=C2c2ccccc2)cc1	167.5*	88.1	73.8	89.6	72.0	4.4	159.6*	114.8	78.4	104.0	85.6	0.3
COC(=O)c1cc(N2C(=O)C3C(C2=O)C2(C)C=CC3(C)O2)ccc1Cl (stereo not drawn)	162.4*	51.1	93.0	95.4	70.3	41.0	.	.	.	.	.	0.2
CNc1nc(N)cc(Oc2cccc(Cl)c2)n1	.	.	.	.	.	.	.	.	.	.	.	.	TORC1 bypass gr=3
Cc1cc(C)c(C)c(S(=O)(=O)ON2C(=O)c3ccccc3C2=O)c1C	247.8*	82.3	91.6	98.7	68.8	22.4	.	.	.	.	.	0.81
CC1=C(C)/C(=N\OS(=O)(=O)c2ccc(C)cc2)C=CC1=O	244.0*	86.4	85.8	79.3	79.8	5.3	159.6*	144.8	106.3	152.7*	87.2	0
CC(C)(C)C(=O)C(Cl)C(=O)Nc1ccccc1 (stereo not drawn)	285.5*	119.1	105.4	68.8	116.0	3.7	.	.	.	.	.	1.64	s288c autofl DR=0.1;TORC1 bypass gr=3
CC(=O)NCC1CCCN(Cc2cn(-c3ccccc3)nc2-c2ccc3c(c2)OCO3)C1 (stereo not drawn)	192.4*	91.3	112.2	81.0	116.8	6.4	96.2	96.1	100.0	111.2	99.0	.
CC[C@]1(c2ccccc2C)ON(c2ccccc2C(F)(F)F)C1=O	104.5	102.5	95.0	94.3	98.4	17.2	101.2	97.8	104.0	107.1	97.6	-0.1
Oc1ccc(Cl)cc1/C=N/c1nccs1	101.1	108.0	102.2	100.7	108.0	-7.8	.	.	.	.	.	.
COCCNc1nc2c(-c3cccc(C(F)(F)F)c3)nnn2c2ccccc12	106.3	96.8	114.4	94.9	94.4	7.7	.	.	.	.	.	.

Source: PubChem BioAssay
